Only a selection was taken, and hits are over-represented in it overall.
LmPK inh: inhibitors of Leishmania mexicana pyruvate kinase. purified LmPK, Kinase-Glo ATP luminescence, 1 h. 290,000 tested, 0.37% active. Q27686. Potency, µM (doses to about 57.5 µM), most hits filed as inhibitors
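Kinase-Glo luminescence read after 1 h RT reaction of 0.1 nM LmPK with 0.5 mM PEP and 0.1 mM ADP. Activity scaled between uninhibited and enzyme-free controls.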
Sm TGR inh: S. mansoni TGR enzyme inhibition; Q962Y6; purified TGR, DTNB reduction, TNB absorbance 405 nm; Potency, µM (highest dose often 114 µM), most hits filed as inhibitors; 360,000 tested, 3% active; further: nearly all actives have a fitted effect of over 60% in size
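TGR 20 nM + NADPH 100 uM (dispensed conc.), cpd preinc 15 min RT; start with NADPH (500 uM addition) then DTNB (15 mM addition). Kinetic TNB absorbance, 405 nm filter. Four-parameter Hill fit across titration.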
FBPA Giardia inh: Giardia lamblia aldolase inhibition | A8B2U2 | purified Giardia FBPA | Potency, µM (highest dose often 59.6 µM), hits mostly inhibitors | 290,000 tested, 0.71% active | AID 2451; further: nearly all actives have a fitted effect of over 55% in size
Target sequence (A8B2U2 whole entry, looked up): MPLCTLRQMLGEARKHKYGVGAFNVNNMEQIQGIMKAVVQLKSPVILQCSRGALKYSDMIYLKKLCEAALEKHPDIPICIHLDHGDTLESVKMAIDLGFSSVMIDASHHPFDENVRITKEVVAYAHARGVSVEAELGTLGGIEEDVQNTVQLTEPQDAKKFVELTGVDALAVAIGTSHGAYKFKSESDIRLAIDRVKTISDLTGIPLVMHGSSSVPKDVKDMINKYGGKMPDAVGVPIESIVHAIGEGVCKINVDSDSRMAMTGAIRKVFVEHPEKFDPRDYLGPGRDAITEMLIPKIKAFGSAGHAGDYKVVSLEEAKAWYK
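40 nM FBPA preincubated 10 min at RT with compound (up to 57.5 uM final), then substrate plus GAPDH/TPI/NAD/arsenate coupling and diaphorase/resazurin added. Fluorescence read after 20 min at RT, 525/598 nm.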
Cycloheximide cs: affects cycloheximide protein synthesis inhibition readout, counter-screen. cell reporter, cycloheximide protein synthesis inhibition counterscreen. max response, %. 300,000 tested, 12% active. AID 2314; in the data active means max response mostly above about 13%, no sharp cut-off; inactive means mostly below about 14%; further: read at 38.3 µM for the half of the compounds with a filed dose
Shiga inhibitor: blocks Shiga toxin action in Vero cells; Vero cells, Shiga toxin protein synthesis inhibition reporter; inhibition, % at 38.7 µM; 290,000 tested, 9.2% active; AID 2315; in the data active means inhibition mostly above about 28%, no sharp cut-off; inactive means mostly below about 43%
Tb PYK inh: T. brucei pyruvate kinase inhibition. Q57TT1. TbPYK enzyme, Kinase-Glo Plus ATP luminescence, 45 min. Potency, µM (titrated, usually from 76.8 µM), actives largely listed as inhibitors. 410,000 tested, 0.12% active. AID 624173; further: nearly all actives have a fitted effect of over 50% in size
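T. brucei PYK with substrate was exposed to pin-transferred compounds across a concentration series, then started with 130 uM ADP (final). After 45 min at room temperature, Kinase-Glo Plus luminescence was read, normalized and curve-fitted.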
Numbers stand for hits; 0 = inactive; ? = inconclusive; - = not tested or not shown; + = active, no number; [ ] = dose if it differs, or a comment. Unless noted, the call rests on the fitted dose curve; in most records, active means well fitted curve in the direction sought with a large enough effect; inconclusive means small, poorly fitted or top-dose-only effect, or another doubt; inactive means no such curve, though single readings can be large; an effect the other way counts as inactive or inconclusive.

SMILES | LmPK inh | Sm TGR inh | FBPA Giardia inh | Cycloheximide cs | Shiga inhibitor | Tb PYK inh
COc1ccccc1-c1n[nH]c(=S)n1Cc1ccco1 | 0 | 40µM | 0 | 0 | 0 | -
O=C(CSc1nc2ccccc2s1)N1CCOCC1 | 0 | 0 | 0 | 28.7 | + | 0
COc1ccc(-c2cn3c(n2)sc2cc(C(=O)Nc4ccc(F)cc4Cl)ccc23)cc1 | - | 0 | - | - | - | 0
CC(=O)Nc1nc(COc2ccccc2)cs1 | 0 | 0 | 0 | 43.6 | 64.3 | 0
CO[C@H]1COC(=O)C/C=C\[C@H](C)[C@@H](OC)COC(=O)[C@H](Cc2ccccc2)NC(=O)C/C=C\[C@@H]1C | - | - | 0[12.9 µM] | - | - | -
Fc1ccc(CNC(=S)Nc2ccc(Cl)cc2Cl)cc1 | 0 | 0 | 0 | 0 | 0 | 0
Cc1ccnc(NC(=O)c2ccc(Cl)c(NC(=O)CCc3ccccc3)c2)c1 | 0 | - | 0 | 0 | 0 | -
CCOc1cccc2cc(-c3cn4cc(C)ccc4n3)c(=O)oc12 | 0 | 0 | 0 | 0 | 36.4 | 0
O=C(O)c1ccccc1NN=Cc1ccccc1 | - | - | - | - | - | 0
Cc1ccc(C(=O)N/C(N)=N/c2nc3ccccc3o2)cc1 | 0 | 0 | 0 | 0 | 0 | 0
O=C(Nc1nnc(-c2ccc(Cl)cc2)o1)C1CCCCC1 | 0 | 0 | 0 | 0 | 0 | 0
Cc1ccc(COn2c(-c3ccc(Cl)cc3)nc3ccc([N+](=O)[O-])cc32)cc1 | 0 | ? | 0 | 49 | 105 | 0
CCOC(=O)c1c(NC(=O)c2nc(SC)ncc2Cl)sc(C)c1C | - | 0 | - | - | - | 0
O=[N+]([O-])c1ccccc1N(S(=O)(=O)c1ccccc1)S(=O)(=O)c1ccccc1 | - | - | - | - | - | 0
Cc1ccc(C(=O)NC(=S)NNC(=O)c2ccc([N+](=O)[O-])cc2)cc1 | 0 | 0 | ? | 0 | - | 0
Cc1ccc(-n2nc(-c3ccc(F)cc3)c3cnc4cc5c(cc4c32)OCO5)cc1C | - | 0 | - | - | - | 0
O=C(Nc1ccccn1)c1onc2c1CCCC2 | 11µM | 0 | 0 | 30 | 0 | ?
NC(=O)c1c(NC(=O)c2ccccc2C(=O)O)sc2c1CCCC2 | 0 | 0 | 0 | 0 | 0 | 0
COc1ccccc1NC(=O)c1csc2c1CCCC2 | 0 | 0 | 0 | 0 | 0 | 0
O=C(CCOc1ccccc1)Nc1nnc(-c2ccc3c(c2)OCCO3)o1 | 0[11.5 µM] | 0 | 0 | 21.1 | 0 | 0
O=S(=O)(Nc1ccc2c(c1)OCCO2)c1ccc(F)c(F)c1 | 0 | 0 | 0 | 0 | 0 | 0
O=C(CNC(=O)c1ccccc1)OCC(=O)N1N=C(c2ccc(Cl)cc2)CC1c1ccco1 (stereo not drawn) | 0 | 0 | 0 | 0 | 0 | 0
CC(C)(C)c1ccc(C(=O)Nc2ccccc2C(=O)OCc2cc(=O)n3ccsc3n2)cc1 | - | 0 | - | - | - | 0
CCc1cc2c(-c3ccccc3)cc(=O)oc2cc1OC(C)C(=O)NCC1CCC(C(=O)O)CC1 (stereo not drawn) | 0 | 0 | 0 | 0 | 0 | 0
CC(O)C(O)C(O)C(O)/C=N/NC(=O)c1ccccc1 (stereo not drawn) | 0 | 0 | 0 | 38 | 86 | 0
SMILES | LmPK inh | Sm TGR inh | FBPA Giardia inh | Cycloheximide cs | Shiga inhibitor | Tb PYK inh
CCN(c1ccc(C)cc1C)S(=O)(=O)c1nnc(NC(=O)c2ccc(F)cc2)s1 | - | 0 | - | - | - | 0
Cc1cc(C(=O)NNC(=O)c2ccc(C)s2)c(C)o1 | - | 0 | - | - | - | 0
O=C1C2C3C=CC(C3)C2C(=O)N1CCc1ccccc1 (stereo not drawn) | 0 | 0 | 0 | 0 | 0 | 0
Cc1ccc(C(=O)NC(=S)NNS(=O)(=O)c2ccc(C)cc2)cc1 | 0 | 22µM | ? | 0 | 0 | 0
CCOC(=O)Nc1ccc2c(c1)nc(CN1CCCCC1)n2C | 0 | 0 | 0 | 23 | 0 | -
O=C(COC(=O)CCS(=O)(=O)c1ccccc1)NC(=O)c1ccc(OC(F)F)cc1 | - | 0 | - | - | - | 0
CN1/C(=C/C2CC(=O)N(c3ccc([N+](=O)[O-])cc3)C2=O)C(C)(C)c2ccccc21 (stereo not drawn) | 0 | 13µM | 0 | 0 | 0 | 0
CCC1SC(C)C/C(=N/NC(N)=O)C1C (stereo not drawn) | 0 | 0 | 0 | 35.4 | 0 | 0
Cc1cc(C)n(-c2nc3ccccc3nc2Nc2ccc(Cl)c(C(=O)OC(C)C)c2)n1 | - | 0 | - | - | - | 0
COc1cc(C(=O)N(Cc2ccccc2)c2cccc(C)c2)ccc1OCC(=O)N1CCOCC1 | - | - | - | - | - | 0
O=C1c2ccccc2NC(c2ccco2)N1O (stereo not drawn) | 0 | 50.1µM | ? | 0 | 0 | 0
CCC(=O)Nc1ccc(NC(=O)c2ccco2)cc1 | 0 | 0 | 0 | 25 | 57 | 0
COc1cccc(C(=O)Nc2cc(C(=O)NCCc3ccccc3)ccc2Cl)c1 | 0 | 0 | 0 | 20 | 0 | 0
COc1cccc2cc(-c3nnc(Nc4c(F)cccc4F)s3)c(=O)oc12 | - | 0 | - | - | - | 0
CN1C(=O)[C@]23CC4=CC=C[C@H](O)[C@H]4N2C(=O)[C@@]1(CO)SS3 | - | - | ? | 0 | 0 | -
CNCC(O)c1ccc(O)cc1 (stereo not drawn) | 0 | 0 | 0 | 0 | 0 | 0
Cc1ccc(-c2[nH]ncc2CN2CCN(C(=O)c3cccs3)CC2)cc1C | 0 | 0 | 0 | 0 | 0 | 0
CC(C)(C)c1ccc(C(=O)NC(=S)Nn2cnnc2)cc1 | 0 | 0 | ? | 18.5 | 120.4 | 0
CCC(c1nnnn1-c1ccc2c(c1)OCCO2)N1CCN(c2ccc(F)cc2)CC1 (stereo not drawn) | - | - | - | - | - | 0
CC(C)(C)C(=O)N/C(N)=N/c1nc2ccccc2o1 | 0 | 0 | 0 | 50 | 71 | 0
COc1ccc(C(=O)NC(=S)Nc2ccc(CN3CCOCC3)cc2)cc1Br | 0 | 14µM | ? | 0 | 0 | 0
O=C(OCCOc1ccccc1)c1n[nH]c2ccccc12 | 0 | 0 | 0 | 47 | 55 | 0
CN1CCN(CCc2nc3cc(NC(=O)c4ccco4)ccc3n2C)CC1 | 0 | 0 | 0 | 0 | 0 | 0
Cc1ccccc1-c1nc(C#N)c(N2CCC(C)CC2)o1 | 0 | 0 | 0 | 23.5 | 46.1 | 0
NC(=O)c1c(NC(=O)c2ccccc2F)sc2c1CCCC2 | 0 | 0 | 0 | 48.9 | 83.1 | 0
SMILES | LmPK inh | Sm TGR inh | FBPA Giardia inh | Cycloheximide cs | Shiga inhibitor | Tb PYK inh
N/C(=N\c1nc2ccccc2o1)NC(=O)c1ccccc1 | 0 | 0 | 0 | 46 | 49 | 0
CC1CCC2C(=O)OC(Cc3ccccc3)CN2C1c1ccc(Br)cc1 (stereo not drawn) | - | - | 0[12.9 µM] | - | - | -
CC(Nc1ccc2c(c1)OCCO2)C(=O)N1CCc2ccccc21 (stereo not drawn) | 0 | 0 | 0 | 21 | 84 | 0
CC1CCN(C(=O)CSc2nc3c(c(=O)n2C)SCC3)CC1 | 0 | 0 | - | 17.9 | 0 | 0
CN(C)c1ccc(Nc2cc(Cl)ncn2)cc1 | 0 | 0 | 0 | 42 | - | 0
Oc1ccccc1C1C=C(c2ccc3c(c2)OCO3)NC(c2ccc(F)c(Br)c2)N1 (stereo not drawn) | - | - | - | 36.1 | 99.7 | -
O=C(c1ccc(Br)o1)N1N=C(c2ccc(Cl)cc2)CC1c1ccco1 (stereo not drawn) | 0 | 45µM | - | 0 | 0 | 0
COc1cc(C)ccc1OCCCOc1ccccc1Cl | 0 | 0 | - | 51.1 | 92.8 | 0
Cc1cccc(-c2noc(-c3cc4ccccc4oc3=O)n2)c1 | 0 | 0 | 0 | 29 | 85 | 0
